# Bioassay records deposited in PubChem by Johns Hopkins Ion Channel Center.
# KCNQ2 pot = potentiators of rat KCNQ2 potassium channel; Potassium voltage-gated channel subfamily KQT member 2 (Rattus norvegicus), O88943; CHO-K1 KCNQ2, FluxOR thallium flux fluorescence; stronger effect = higher value; B-score at 10 µM; actives 0.54% (n = 310,000);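 active means fluorescence ratio B-score at least 3 SD of library B-scores, with initial fluorescence B-score within 3 of them, cut at about 5.3 in these data; same plate scores as AID 2156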;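 further: B-score of peak minus minimum over baseline fluorescence ratio after K+ and Tl+ stimulus; positive B-score means potentiation of KCNQ2 with more thallium influx and brighter signal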
# KCNQ2 inh = rat KCNQ2 potassium channel inhibitors, primary screen, cell-based, CHO-K1, FluxOR thallium flux, B-score; AID 2156, 2009; Potassium voltage-gated channel subfamily KQT member 2 (Rattus norvegicus), O88943; actives 1.1% (n = 310,000); 20 min; stronger effect = lower value; B-score at 10 µM;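 active means fluorescence ratio B-score at most minus 3 library SDs, with starting brightness B-score within 2 library SDs, cut at about -5.5 in these data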
# Kir21 confirm = mouse Kir2.1 channel blockers, retest, confirmation, cell-based, FluxOR thallium flux, duplicate | Tl flux remaining, % of negative control (stronger effect = lower value), % at 10 µM | shares compounds with KCNQ2 pot | AID 2032, 2009 | Kir2.1-expressing cells, FluxOR thallium flux fluorescence; stronger effect = lower value | actives 41% (n = 2,300);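 active means Primary-screen hit whose thallium flux fell at least 3 control SD below untreated wells in both duplicates, with normal baseline fluorescence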;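 further: 0% = blank wells without stimulus and 100% = stimulated no-compound controls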
# HEK293 Tl flux = alters thallium flux in parental HEK293 cells, Kir2.1 counter-screen | FluxOR thallium flux fluorescence; 0% = unstimulated blank wells | FluxOR signal as % of negative control (100 = no effect), % at 10 µM | shares compounds with KCNQ2 pot | AID 2105 | actives 19% (n = 2,300);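 active means dye signal at least 3 control SD above or below untreated wells in both duplicates, raw fluorescence within 3, either direction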;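 further: percent is based on the flux ratio of peak minus minimum fluorescence over baseline F0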
# CHO-K1 ctr = nonspecific thallium flux increase in parental CHO-K1, confirmation, counter-screen for KCNQ2 potentiator project, cell-based, FluxOR thallium flux, duplicate; actives 43% (n = 1,200); shares compounds with KCNQ2 pot; activity increase over 3SD of controls, % at 10 µM; parental CHO-K1 cells, FluxOR thallium flux fluorescence; zero = vehicle mean+3SD, 100% = vehicle-minus-blank window; AID 2282, 2010;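 active means signal rise of at least 3 SD above the untreated control mean, in both duplicate wells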;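 further: counter screen of KCNQ2 potentiator hits so any rise reflects channel-independent effects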
# KCNQ1 sel pot = human KCNQ1 channel potentiation off-target, confirmation, selectivity assay for KCNQ2 potentiator project, cell-based, CHO, FluxOR thallium flux; CHO KCNQ1 stable, FluxOR thallium flux fluorescence; beyond 3SD, as % of vehicle-control signal; shares compounds with KCNQ2 pot; activation over 3SD threshold, % at 10 µM; actives 28% (n = 1,200);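 active means fluorescence ratio rise of at least 3 SD of vehicle wells above their mean, in both replicate wells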;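 further: 0% = vehicle mean plus 3 SD and 100% = vehicle minus unstimulated blank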
# Target sequence (P51787 whole entry, looked up): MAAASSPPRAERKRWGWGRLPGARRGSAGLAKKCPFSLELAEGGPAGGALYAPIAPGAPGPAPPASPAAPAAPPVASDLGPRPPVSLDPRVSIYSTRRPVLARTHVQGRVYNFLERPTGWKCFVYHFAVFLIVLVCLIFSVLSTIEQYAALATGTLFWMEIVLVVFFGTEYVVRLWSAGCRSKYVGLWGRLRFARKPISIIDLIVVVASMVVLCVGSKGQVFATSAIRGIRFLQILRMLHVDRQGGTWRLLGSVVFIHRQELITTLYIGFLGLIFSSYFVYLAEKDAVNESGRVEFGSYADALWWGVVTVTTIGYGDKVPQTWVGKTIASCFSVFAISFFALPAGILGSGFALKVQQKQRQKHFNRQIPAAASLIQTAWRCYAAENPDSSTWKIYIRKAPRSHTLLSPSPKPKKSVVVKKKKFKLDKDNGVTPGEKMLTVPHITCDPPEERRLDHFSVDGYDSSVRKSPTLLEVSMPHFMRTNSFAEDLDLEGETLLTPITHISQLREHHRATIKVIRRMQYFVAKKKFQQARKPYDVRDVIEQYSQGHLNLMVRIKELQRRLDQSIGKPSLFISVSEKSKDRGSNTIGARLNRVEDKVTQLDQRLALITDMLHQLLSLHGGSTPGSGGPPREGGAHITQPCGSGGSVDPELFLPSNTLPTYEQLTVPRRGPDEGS
# KCNQ2 pot confirm = rat KCNQ2 channel potentiators, confirmation, cell-based, CHO, FluxOR thallium flux, duplicate | CHO-KCNQ2 cells, FluxOR thallium flux fluorescence | shares compounds with KCNQ2 pot | AID 2287, 2010 | actives 68% (n = 1,200) | potentiation, less the hit threshold, % at 10 µM;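 active means fluorescence ratio rising 3 SD or more over the vehicle control mean in both replicates, plus primary screen hit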;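 further: peak minus minimum thallium fluorescence divided by baseline after K/Tl stimulus; 0% = vehicle mean plus 3 SD and 100% = vehicle minus unstimulated blank difference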
# Kir21 spec = mouse Kir2.1 channel activation off-target, confirmation, selectivity assay for KCNQ2 potentiator project, cell-based, HEK293, FluxOR thallium flux | shares compounds with KCNQ2 pot | HEK293 Kir2.1, FluxOR thallium flux fluorescence | activity over 3SD threshold, % at 10 µM | actives 2% (n = 1,200) | AID 2345, 2010;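 active means fluorescence ratio rise of at least 3 SD above the vehicle-control mean, seen in both replicates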;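 further: 0% = vehicle mean plus 3 SD and 100% = vehicle minus no-stimulus blank window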
# KCNQ2 W236L MoA = potentiators of retigabine-insensitive KCNQ2 W236L, mechanism study for KCNQ2 potentiator project, cell-based, rat KCNQ2 W236L, CHO, automated patch clamp. automated patch clamp current. actives 10% (n = 940). shares compounds with KCNQ2 pot. current increase over 3SD of negative controls (%), stronger effect = higher value, % at 25 µM;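 active means current increase at least 3 SD of the untreated controls above them in both duplicate recordings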
# Starred values were filed as active, the others as inactive; i = inactive; . = not tested or not shown. An excerpt weighted towards active compounds, which were near 1.6% of everything screened.
SMILES,KCNQ2 pot,KCNQ2 inh,Kir21 confirm,HEK293 Tl flux,CHO-K1 ctr,KCNQ1 sel pot,KCNQ2 pot confirm,Kir21 spec,others
c1ccc2cc(OCCOCCOc3ccc4ccccc4c3)ccc2c1,.,i,.,.,.,.,.,.,
COc1ccc(C(=O)NC(=S)Nc2ccc(S(N)(=O)=O)cc2)cc1,1.6,i,.,.,.,.,.,.,
CCN(c1ccc(NC(=O)c2ccc(Cl)nc2)cc1)C(C)C,.,i,.,.,.,.,.,.,
Cc1cc(C)c(NC(=O)c2cccs2)c(C)c1NC(=O)c1cccs1,0.06,i,.,.,.,.,.,.,
CC1Oc2cc3oc4c(O)c(O)ccc4c(=O)c3c(O)c2C1(C)C (stereo not drawn),5.4*,i,i,i,-2,-12,-14,-18,
Cc1ccc(C2=NOC(C)(c3nnc(-c4cccc(Cl)c4)o3)C2)cc1 (stereo not drawn),.,i,.,.,.,.,.,.,
Cc1cccc(Nc2c3c(nc4ccccc24)CCC3)c1,.,i,31%*,i,.,.,.,.,
CC(=O)NCCOc1cccc2ccccc12,0.73,i,.,.,.,.,.,.,
CC(C)Cc1nc(SCC(=O)N2CCCC2)c2c(=O)n(C)c(=O)n(C)c2n1,6.5*,i,i,i,33*,-10,19*,-9,KCNQ2 W236L MoA=i
CCn1cc(C(=O)NCCc2ccccc2)c(=O)c2cc(S(=O)(=O)N(C)C)ccc21,0.02,i,i,i,.,.,.,.,
OCc1ncc(-c2ccccc2)s1,.,i,.,.,.,.,.,.,
CCOc1ccccc1C(=O)NCC(=O)N(C)Cc1cccnc1,0.12,i,.,.,.,.,.,.,
COc1cc(C)ccc1OCCCCNCc1ccccc1,0.05,i,58%*,i,.,.,.,.,
COc1ccc(C(=O)N/C(=C\c2cn(S(=O)(=O)N(C)C)c3ccccc23)C(=O)NCCCN2CCOCC2)cc1,0.21,i,.,.,.,.,.,.,
O=C(Nc1ncc2c(n1)-c1ccccc1CC2)c1cccs1,9.7*,i,i,i,-9,-9,29*,-14,KCNQ2 W236L MoA=i
CCN(CC)C(=O)Cn1cnc2sc(C)c(S(=O)(=O)N3CCC(C)CC3)c2c1=O,0.91,i,.,.,.,.,.,.,
C/C(=C\C(=S)Nc1ccccc1)Nc1cccc2ccccc12,.,i,.,.,.,.,.,.,
CCc1ccccc1NC(=O)c1cc([N+](=O)[O-])ccc1N1CCOCC1,1.3,i,.,.,.,.,.,.,
COc1cccc(C(C)NC(=S)NCc2ccc(Cl)cc2)c1 (stereo not drawn),0.34,i,52%*,i,.,.,.,.,
CCc1nnc(NC(=O)c2cc(-c3cccnc3)nc3ccccc23)s1,1,i,.,.,.,.,.,.,
CCOC(=O)C1CCN(Cc2cccc(OCc3ccccc3)c2)CC1,.,i,20%*,i,.,.,.,.,
Cc1ccccc1C(=O)N1CCC(C(=O)NC(C)c2ccc(-n3ccnc3)cc2)CC1 (stereo not drawn),.,i,.,.,.,.,.,.,
Cc1ccc2nc(N3CCN(CCO)CC3)nc(-c3ccccc3)c2c1,.,i,48%*,i,.,.,.,.,
